Measured values from PubChem BioAssay (NCI).
This is part of a sample that, as a whole, favours compounds with a hit. Of some 83,000 tested, about 20% had one in any assay.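 Activity criterion: percent growth below 10, measured after cells in 96-well plates were exposed to a single compound concentration for 48 hours.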 Active and inactive are the calls of the source.

Test system: SK-MEL-2 melanoma
Assay: NCI-60 one-dose screen, 48 h (100 = growth as untreated, 0 = no growth, -100 = all killed)
Settings: 10 µM unless noted

| SMILES | growth |
| --- | --- |
| CC(C)=CCC[C@](C)(O)[C@H]1CC[C@]2(C)[C@@H]1CC[C@@H]1[C@@]3(C)CC[C@H](N)C(C)(C)[C@@H]3CC[C@]12C | 109% (inactive) |
| Cc1cc2nc(C(Cl)Cl)nc(-c3ccc(S(=O)(=O)N(C)C)cc3)n2n1 | 93% (inactive) |
| CCCCCCNC(=O)Oc1ccc(/C(=C(/C)c2ccc(OC)cc2)c2ccc(OCCN3CCCCCC3)cc2)cc1 | 74.5% (inactive) |
| Cc1nc(/N=C(N)/N=C(\N)c2cccc(Br)c2)sc1C | 64% (inactive) |
| O=c1nc(Nc2ccc([N+](=O)[O-])cc2O)sc2ccccc12 | 39.4% (inactive) |
| C#CCOc1ccc(-c2csc(NC(=O)C=C)n2)cc1NS(=O)(=O)c1cccc2c(N(C)C)cccc12 | 69.4% (inactive) |
| COc1ccc(C2CC(c3cccc(OCCCCOc4cccc(C5=NOC(c6ccc(OC)cc6)C5)c4)c3)=NO2)cc1 (stereo not given) | 103% (inactive) |
| Cc1ccc(OCc2occc2C(=O)N2CCOCC2)cc1 | 107% (inactive) |
| O=S(=O)(NCCCNc1nccc(-c2[nH]c(-c3ccccc3)nc2-c2ccc(F)c(O)c2)n1)c1cccc2ccccc12 | 17.1% (inactive) |
| CCc1cc(OC(=O)N2CCC(N3CCCCC3)CC2)ccc1Nc1cc(-c2ccc(-n3cccn3)cc2)[nH]n1 | 95.9% (inactive) |
| O=C(COc1ccc(/C=C2\C(=O)Nc3ccc(F)cc32)cc1)Nc1ccccc1 | 122% (inactive) |
| CC1=C(C)C(=O)C(Nc2cccc(C(=O)OC(C)(C)C)c2)=CC1=O | 82.4% (inactive) |
| Cn1cc(-c2nnc(N)nc2-c2c[nH]c3ccc(F)cc23)c2cc(Br)ccc21 | 11.8% (inactive) |
| Cn1c(SCC(=O)c2ccc(F)cc2)nc2ccccc2c1=O | 105% (inactive) |
| CN1CCN(c2ccc(Nc3nc(NCCCNS(=O)(=O)c4cccc5ccccc45)c4sccc4n3)cc2)CC1 | -81.7% (active) |
| CCCCCC[n+]1ccc(SCC(=O)n2ccc3ccccc32)c2ccccc21 | 94.3% (inactive) |
| COc1ccc(-c2cc(-c3ccc(N(C)C)cc3)n3c(n2)nc2ccccc23)cc1 | -3.8% (active) |
| CC(=O)N(O)CCCCCNC(=O)CCC(=O)N(O)CCCCCNC(=O)CCC(=O)N(O)CCCCCN(CCCCCCCCCC[P+](c1ccccc1)(c1ccccc1)c1ccccc1)CCCCCCCCCC[P+](c1ccccc1)(c1ccccc1)c1ccccc1 | -46.7% (active) |
| CC1=C(C)C(=O)C(Nc2ccc3c(c2)OCCO3)=C(Br)C1=O | 114% (inactive) |
| COc1ccc2c(c1)C=CC1(O2)Oc2ccc(OC)cc2C=C1C (stereo not given) | 47.3% (inactive) |

| SMILES | growth |
| --- | --- |
| C/C(=C(\c1ccc(O)cc1)c1ccc(OCCN2CCCCCC2)cc1)c1ccc(Cl)cc1 | -92.3% (active) |
| Brc1cccc(-c2cc(-c3ccc4c(c3)OC=CO4)[nH]n2)c1 | 58.7% (inactive) |
| COc1ccc(C(C)=C(c2ccc(OCCN(C)C)cc2)c2ccc(OCCN(C)C)cc2)cc1 | -70.3% (active) |
| NS(=O)(=O)c1ccc(Nc2nc(N/N=C/c3ccc4c(c3)OCO4)nc(Nc3ccccc3)n2)cc1 | 55.8% (inactive) |
| COc1ccc(C2c3[nH]c4ccc(Cl)cc4c3CCN2c2oc(CO)nc2C#N)cc1 (stereo not given) | 81.6% (inactive) |
| CCc1cc2c(cc1Cl)nc1c(=O)[nH]c(=O)nc-1n2CCOCC(C)C | 80.1% (inactive) |
| COc1ccc(-c2c3c(cn2Cc2cccc(OC)c2)-c2oncc2CCC3)cc1 | 96.2% (inactive) |
| COc1ccc(/C(=N\NC(N)=S)c2ccc(Cl)cc2)cc1OC | -23.8% (active) |
| O=C(CSc1nnc(-c2ccc(Cl)cc2)n1-c1ccccc1)Nc1ccccc1Cl | 95.5% (inactive) |
| COc1ccc(-c2c(C(N)=O)c(N)n(Cc3nc4ccccc4[nH]3)c(=O)c2C#N)c(OC)c1 | 99.2% (inactive) |
| COc1ccc(-c2cnc(NC(=O)CCCCCCNC(=O)C(O)(O)C(F)(F)F)s2)cc1 | -27.3% (active) |
| C#C[C@]1(O)CC[C@H]2[C@@H]3CC=C4c5sc(Nc6cc(C)cc(C)c6)nc5CC[C@]4(C)[C@H]3CC[C@@]21C | 14% (inactive) |
| COC(=O)CNC(=O)c1cccc(-c2cc(=O)c3c(OC)c(OC)c(OC)cc3o2)c1 | 105% (inactive) |
| CCC1=Cc2c(OC)cccc2OC12C=Cc1c(OC)cccc1O2 (stereo not given) | 65.8% (inactive) |
| Cc1ccc2c(n1)C(=O)C(Cl)=C(Nc1ccc(C#N)cc1)C2=O | 104% (inactive) |
| Cn1ncc2c(C(=O)c3ccc(F)cc3)nc(C(C)(C)C)nc21 | 103% (inactive) |
| CN1c2ccccc2Sc2cc(/C=N/Nc3ccnc4cc(Cl)ccc34)ccc21 | 98.3% (inactive) |
| COCCOc1ccc2ncc(C#Cc3cncc(C(=O)Nc4ccc(CN5CCN(C)CC5)c(C(F)(F)F)c4)c3)n2n1 | -82.7% (active) |
| O=C(CCCCCCNC(=O)C(O)(O)C(F)(F)F)Nc1ncc(-c2ccccc2)s1 | -23.3% (active) |
| CCCCN1C(=O)/C(=c2\sc3n(c2=O)C2C(NN=3)N(CC)C(=O)N2CC)c2cc(C)ccc21 (stereo not given) | 113% (inactive) |
